Screening results from PubChem.
This is a sample that favours compounds with a hit; in the whole collection about 10% have one here.
HP1b chromo inh: blocks HP1-beta chromodomain binding to methylated histone tails; P83916; AlphaScreen HP1-beta / biotin-H3K9me3 peptide binding; Potency, µM (top dose mostly 114 µM), for the others: at the highest dose activity change, negative = inhibition, actives largely listed as inhibitors; 390,000 tested, 0.56% active; AID 540317; note: potency is the fitted concentration of half-maximal effect; nearly all actives have a fitted effect of over 70% in size
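AlphaScreen: HP1-beta (50 nM) preformed 30 min with biotin-H3(1-18)K9me3 peptide (50 nM) in PBS pH 7.4, 0.01% Tween-20. Compound added for 30 min at RT, then streptavidin donor/nickel chelate acceptor beads (10 ug/mL) for 30 min.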
Six1-Eya2 blk: blocks human Six1 binding to Eya2. AlphaScreen GST-Six1/His-Eya2 binding, biochemical; hits give low values. activity change, % (concentration not given with the values). 360,000 tested, 0.56% active; in the data active = activity change below about -65%; inconclusive = mostly about -30% to -63%; note: % is set by controls: 0 for no effect and ±100 for the full control effect
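Homogeneous AlphaScreen proximity assay pairing GST-Six1 with His-tagged Eya2 (added as 5X mix: 250 nM and 500 nM) in 50 mM Tris pH 8.0, 300 mM NaCl, 1 mM TCEP. Glutathione donor and nickel acceptor beads; 1 h, 37 °C, dark.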
CtBP-E1A blk: inhibitors of CtBP/E1A interaction; AlphaScreen GST-E1A/His-CtBP binding, 1536-well; hits give low values; activity change, % (test concentration not listed); 340,000 tested, 0.49% active; in the data active = activity change below about -65%; inconclusive = mostly about -30% to -63%; note: % is set by controls: 0 for no effect and ±100 for the full control effect
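Protein mix (5X: 125 nM each GST-E1A, His-CtBP) was incubated with pinned compound 2 h at 37 deg C in dark, in 50 mM Tris pH 8.0 buffer with 300 mM NaCl. Glutathione donor and nickel acceptor beads followed; AlphaScreen signal read after 1 h.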
JMJD2A Tudor: inhibitors of human JMJD2A Tudor domain | O75164 | AlphaScreen JMJD2A-Tudor / H3K4me3 peptide binding | Potency, µM (top dose mostly 114 µM), inactives show at the highest dose activity change, negative = inhibition, usual class: inhibitors | 390,000 tested, 4.4% active | AID 504339; note: potency is the fitted concentration of half-maximal effect; % is set by controls: 0 for no effect and ±100 for the full control effect; nearly all actives have a fitted effect of over 50% in size
G9a inh-1: blocks human histone lysine methyltransferase G9a; G9a H3K9 monomethylation, AlphaScreen, 2 h; Potency, µM (doses to about 102 µM), inactives show at the highest dose activity, negative = inhibition, actives largely listed as inhibitors; 350,000 tested, 8.8% active; note: potency is the fitted concentration of half-maximal effect; % is set by controls: 0 for no effect and ±100 for the full control effect; nearly all actives have a fitted effect of over 75% in size
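Methyltransferase reactions run at room temperature for 2 h (20 nM enzyme, 500 nM biotin-H3K9 peptide, 20 uM SAM) after a 15 min compound preincubation; product detected by AlphaScreen beads and anti-H3K9me1 antibody.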
BAZ2B block: BAZ2B (human) inhibition; Q9UIF8; AID 504333; Potency, µM (top dose mostly 114 µM), for inactives: at the highest dose activity change, negative = inhibition, actives largely listed as inhibitors; 360,000 tested, 4.4% active; AlphaScreen BAZ2B-H3K14Ac peptide displacement; note: potency is the fitted concentration of half-maximal effect; % is set by controls: 0 for no effect and ±100 for the full control effect; nearly all actives have a fitted effect of over 60% in size
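In this displacement format the biotinylated H3(5-23) peptide acetylated at Lys14 serves as ligand at 50 nM, with BAZ2B at 50 nM in PBS pH 7.4 containing 0.01% Tween-20. Donor and acceptor beads are 10 ug/mL final.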
JMJD2E inh: JMJD2E (human) demethylase inhibition, confirmation; Recombinant JMJD2E, FDH-coupled NADH fluorescence (FDH is formaldehyde dehydrogenase); AID 2677; shares compounds with JMJD2A Tudor; 140 tested, 93% active; Potency, µM (top dose mostly 56.8 µM), inactives show at the top dose activity change, negative = inhibition, usual class: inhibitors
FDH counter: blocks Pseudomonas putida formaldehyde dehydrogenase, flagging JMJD2E artifacts | 140 tested, 10% active | shares compounds with JMJD2A Tudor | AID 2680 | FDH enzyme assay, NADH fluorescence kinetic | Potency, µM (titrated, usually from 56.7 µM), for inactives: at the top dose activity, negative = inhibition, usual class: inhibitors
G9a inh-2: confirmation of human histone methyltransferase G9a inhibitors | shares compounds with JMJD2A Tudor | G9a H3K9 monomethylation, AlphaScreen, 2 h | Potency, µM, hits mostly inhibitors | 370 tested, 89% active; note: potency is the fitted concentration of half-maximal effect; nearly all actives have a fitted effect of over 65% in size
* marks the source's active call; other numbers are inactive results; u = inconclusive; x = no result given; [ ] = remark or other dose. Unless noted, calls come from the whole dose curve; as a rule, active = well fitted curve in the direction sought with a large enough effect; inconclusive = small, poorly fitted or top-dose-only effect, or another doubt; inactive = no such curve, though single readings can be large; an effect the other way counts as inactive or inconclusive.

SMILES	HP1b chromo inh	Six1-Eya2 blk	CtBP-E1A blk	JMJD2A Tudor	G9a inh-1	BAZ2B block	G9a inh-2	others
COc1ccc(-n2c(=O)c(C)nc3cnc(N(C)C)nc32)cc1	x	x	x	x	4.9%[12.7 µM]	x	x
COc1ccc(C(=O)Nc2ccc(N3CCCC3)cc2)cc1	u	-15.3	-13.7	-4.1%[11.4 µM]	1.58µM*	-37.6%	1.26*
Oc1ccc(NCc2ccccc2OCc2ccccc2)cc1	u	-11.6	u	56.2µM*	1.78µM*	28.2µM*	5.76*
CCOc1ccc2c(c1)nc(C)n2C	21.8%	-11.9	-19.3	-9.0%	x	-6.9%	x
O=C(NC1CCCCC1)c1cccnc1Sc1ccccc1	-1.3%	5.4	3.6	-9.9%	22.0%	-2.3%	x
CCCCOC(=O)Nc1ccc(N(C)C)cc1	u	u	-17.7	79.4µM*	1.58µM*	39.8µM*	1.59*
COC(=O)c1cc(NCc2ccc3c(c2)OCO3)ccc1N1CCOCC1	-8.7%	-7.9	-11.1	u	u	u	12.6*
CCn1c(SCC(=O)Nc2sc3c(c2C#N)CCCC3)nnc1-c1ccco1	59.6%	-1.7	-7.0	-11.6%	u	4.7%	28.3*
CC1=NOC(=O)/C1=C\c1ccc2c(c1)OCO2	24.9%	2.2	3.1	-2.1%	u	u	x
CCOC(=O)Cn1c(=O)cnc2ccccc21	17.2%	5.0	3.1	-1.6%	27.1%[12.7 µM]	-2.4%	x
COCc1c(C(=O)N2CCN(Cc3nc4ccccc4s3)CC2)oc2ccccc12	-22.6%	3.1	-13.6	-18.0%	u	u	3.99*
Cc1ccc(C)c(S(=O)(=O)N2CCN(Cc3ccc(O)c4ncccc34)CC2)c1	31.6%	-78.5*	-85.8*	-14.1%	-38.1%	x	x	JMJD2E inh=35.5µM*;FDH counter=u
CCN1CCN(c2ccc(NC(=O)c3cc4ccccc4cc3OC)cc2C)CC1	18.0%	3.5	16.5	-32.2%	u	-37.5%	3.17*
CCCN(CC(=O)Nc1ccccc1OC)C(=O)Cn1c(=O)oc2ccccc21	29.8%	-1.2	4.8	-1.7%	x	x	x
CN(Cc1cc(=O)n2ccsc2n1)c1ccccc1	40.4%	2.4	x	-6.9%	0.0%[59 µM]	0.9%	x
CCNC(=O)c1c(NC(=O)COc2ccc(F)cc2)sc2c1CCCC2	26.0%	x	x	-8.3%	u	-2.0%	x
CCCC(=O)Nc1c(C(=O)N2CCN(c3ccccc3)CC2)oc2ccccc12	26.3%	x	x	-12.3%	u	-14.0%	x
CSc1nc(N2CCOCC2)c2c(c1C#N)CC(C(C)C)OC2 (stereo not drawn)	53.0%	-0.1	3.0	1.4%	12.8%	0.7%	x
